According to PubChem BioAssay (NCI):
This is part of a sample that, as a whole, favours compounds with a hit. Of some 83,000 tested, about 20% had one in any assay.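 96-well plates, one dose, 48 hours. Percent growth reported; active if below 10.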 A number with no mark means an inactive call. Calls of active or inactive are those of the source.

System: SNB-19 CNS
Experiment: NCI-60 one-dose screen, 48 h (100 = growth as untreated, 0 = no growth, -100 = all killed)
Details: 10 µM
Procedure: Growth inhibition of the SNB-19 human tumor cell line is measured as a screen for anti-cancer activity. Cells are grown in 96 well plates and exposed to the test compound for 48 hours. Compounds are tested at a single concentration, which is 10^-5 M for most compounds. The reported endpoint is percent growth (GI% or GIPRCNT), where numbers from 0 - 100% represent growth inhibition, and numbers from -100% - 0 represent cell death. For example, a value of 40 represents 60% growth inhibition. A value of 0 means no net growth occurred over the course of the experiment. A value of -40 indicates 40% of cells at the beginning of the experiment died by the end of the experiment. A value of -100 means all cells are dead at the end of the experiment.
NCI-60 Human Tumor Cell Lines Screen was performed using the standard one-dose NCI protocol, which is described in more detail at https://dtp.cancer.gov/discovery_development/nci-60/default.htm.
Compounds with GIPRCNT values below 10 were considered active. Activity score was based on GIPRCNT using the following formula: […]
Score is 0 for GIPRCNT values of 100 or above, 50 for GIPRCNT values of 0, and 100 for GIPRCNT values of -100.

Structure (SMILES)	growth
C=C1C(=O)O[C@H]2[C@H]1CC/C(COC(=O)OCCCCCOC(=O)OC/C1=C/CC[C@@]3(C)O[C@H]3[C@H]3OC(=O)C(=C)[C@@H]3CC1)=C\CC[C@@]1(C)O[C@@H]21	25.7%
CCN(CC)CCCOC(=O)Nc1ccccc1Cl	104%
FC(F)(F)c1ccc(-c2cnc(Cl)nc2NCc2cc(C(F)(F)F)cc(C(F)(F)F)c2)cc1	14.8%
Cn1c([N+](=O)[O-])cnc1C=C1C(=O)c2ccccc2C1=O	85.1%
CCCc1ccnc(NS(=O)(=O)c2ccc(N)cc2)n1	76.6%
NS(=O)(=O)c1ccc(N2N=C(c3ccc(-c4ccccc4)cc3)CC2c2ccc(Cl)cc2)cc1 (stereo not given)	86.5%
O=C(O)c1ccc(CNc2ccc(C(=O)CCl)cc2)cc1	103%
CCCCCCCCCCCC(c1ccccc1)N(C)C (stereo not given)	95.1%
Cc1nc2scc(-c3ccc(Cl)cc3)n2c(=O)c1CCN1CCOCC1	94.6%
O=C(CCc1ccccc1)N1CCN(C(=O)CCc2ccccc2)CC1	99.6%
Cc1nc2ccc(-n3c(-c4ccc(Cl)cc4)nc4ccccc4c3=O)cc2n1Cc1ccccc1	108%
CC(C)CCN(CCCNc1c2c(nc3cc(Cl)ccc13)CCCC2)CCC(C)C	90.6%
COCCOC(=O)NC(=O)Nc1ccc(C(=O)c2ccc(Cl)cc2)cc1	41.3%
COc1cc(-c2cc(-c3cc(OC)c(OC)c(OC)c3)nc3nc(N)[nH]c(=O)c23)ccc1Oc1ccnc2cc(Cl)ccc12	59.4%
COc1cc(Cn2c(-c3ccccc3)cc3c2-c2oncc2CC3)cc(OC)c1	34.8%
Cc1ccc(C2C=C(c3ccc(Cl)cc3)N=C3SC=CN32)c(Br)c1 (stereo not given)	74.2%
COc1ccc(/C=C2\SC(=S)N(CCCN3CCOCC3)C2=O)c(OC)c1	99.8%
Cc1cc(C)c2nc(C)c(C)[n+]([O-])c2c1	109%
Cc1ncc([N+](=O)[O-])n1CCOc1ccc(C(=O)/C=C/c2ccc(C(F)(F)F)cc2)cc1	69.7%
CCSc1nc2c([nH]1)c(=O)n(C)c(=S)n2C	109%

Structure (SMILES)	growth
c1ccc(C2CCCCC2)c(OCCCCCN2CCNCC2)c1	71.1%
CCN1CCN(c2ccc(Nc3ncnc4c3nnn4CCc3cc(OC)cc(OC)c3)cc2)CC1	94%
Cc1cccc2c1O/C(=C\c1ncc([N+](=O)[O-])n1C)C2=O	-5.53% (active)
COc1cc(Cn2c(-c3ccccc3)c(Cl)c3c2-c2oncc2CC3)cc(OC)c1	85.3%
COc1cc(-c2nc3ccccc3[nH]2)ccc1OCC(=O)N=Nc1c(O)[nH]c2ccccc12	98.4%
O=c1oc2cc(OS(=O)(=O)C3CC3)ccc2c2c1CCCCCC2	88.2%
CCOC(=O)c1sc(Nc2ncccn2)nc1-c1ccccn1	91.5%
COc1cccc(C(=O)NNc2nc(N3CCOCC3)nc(N3CCN(C(c4ccccc4)c4ccccc4)CC3)n2)c1	86.3%
N=C(N)c1ccc(-c2ccc(-c3ccccc3)s2)s1	10%
COc1cc(C(=O)n2nc(N)c3c(C)cc(C)nc32)cc(OC)c1OC	98.4%
COc1cccc(C(=O)NNc2nc(N3CCN(C4CCCCC4)CC3)nc(N3CCN(C(c4ccccc4)c4ccccc4)CC3)n2)c1	47.7%
Cc1ccc2oc(=O)cc(/C(=C3/C=CC=N3)c3ccc[nH]3)c2c1	16.2%
COc1cc(-c2n/c(=C\c3c(O)[nH]c4ccccc34)cc3c2=Nc2ccccc2-3)cc(OC)c1OC	37.7%
O=c1ccc2nc(-c3ccccc3)nn(-c3ccccc3)c-2c1	78%
COCCNCC(O)Cn1c2ccc(Cl)cc2c2cc(Cl)ccc21 (stereo not given)	24%
COc1ccc(-c2ccccc2)cc1C(=O)c1ccc(-c2ccccc2)cc1	81.3%
CCc1ccc(Nc2cc(C)nc3nc(C)nn23)cc1	15.4%
COc1cc(Cl)cc(-c2nn(-c3cccc(NC(=O)Nc4cccc(C(F)(F)F)c4)c3)cc2-c2ccncc2)c1	16.1%
O=C1CC(c2cccc(-c3cccnc3)c2)=Nc2ccc(Br)cc2N1	62.9%
COc1ccc(-c2nc3sc(-c4ccccc4)c(-c4ccccc4)n3c2/C=C/c2ccc(F)cc2)cc1	108%
